What all share (settings): mRNA level, 48 h; actives raise or lower the signal
Read-out in test [1]: Bcl-2 (BID) gene, BID (gene 637)
Kind of test: LTEA_HepaRG_BID: Life Technologies and Expression Analysis (LTEA) Assay for Bcl-2 (BID) gene using HepaRG (AID 2283476). Put shortly: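 Gene expression by qRT-PCR in HepaRG cells after 48 h exposure, duplicate wells, eight half-log concentrations topping at 100 uM in 0.5% DMSO. Normalized to ACTB, GAPDH, POLR2A; bidirectional fitting relative to DMSO.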

Read-out in test [2]: Caspase-3 (Homo sapiens) (UniProt P42574)
Kind of test: LTEA_HepaRG_CASP3: Life Technologies and Expression Analysis (LTEA) Assay for cysteine-aspartic acid protease (CASP3) using HepaRG (AID 2283477). The essentials: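 In HepaRG liver cells dosed for 48 h at up to 100 uM (eight-point, duplicate), CASP3 expression changes are scored by qRT-PCR. Activity is fitted in both directions with 0.5% DMSO as baseline.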

Read-out in test [3]: Cytochrome P450 (CYP24A1), CYP24A1 (gene 1591)
Nature of the test: LTEA_HepaRG_CYP24A1: Life Technologies and Expression Analysis (LTEA) Assay for Cytochrome P450 (CYP24A1) using HepaRG (AID 2283478). Put shortly:
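Human liver HepaRG cultures receive each chemical for 48 h across an eight-point half-log series topping at 100 uM in 0.5% DMSO. Induction or suppression of CYP24A1 mRNA is scored relative to vehicle after housekeeping-gene normalization.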

Read-out in test [4]: Cytochrome P450 (CYP1A2), CYP1A2 (gene 1544)
Kind of test: LTEA_HepaRG_CYP1A2: Life Technologies and Expression Analysis (LTEA) Assay for Cytochrome P450 (CYP1A2) using HepaRG (AID 2283479). Put shortly: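 Assesses CYP1A2 mRNA in human HepaRG liver cells after 48 h chemical exposure at up to 100 uM. Values come from qRT-PCR with bidirectional curve fitting relative to DMSO.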

Read-out in test [5]: cysteine-aspartic acid protease (CASP8), CASP8 (gene 841)
Nature of the test: LTEA_HepaRG_CASP8: Life Technologies and Expression Analysis (LTEA) Assay for cysteine-aspartic acid protease (CASP8) using HepaRG (AID 2283480). The essentials:
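Differentiated HepaRG cells in serum-free induction medium, 48 h exposure, eight-point half-log series from 100 uM in 0.5% DMSO, duplicates. CASP8 mRNA by qRT-PCR, normalized to ACTB, GAPDH, POLR2A; bidirectional fit versus DMSO.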

Read-out in test [6]: Cytochrome P450 (CYP2B6), CYP2B6 (gene 1555)
Nature of the test: LTEA_HepaRG_CYP2B6: Life Technologies and Expression Analysis (LTEA) Assay for Cytochrome P450 (CYP2B6) using HepaRG (AID 2283481). Put shortly: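 Using 48 h treatment of HepaRG cells in serum-free induction medium, concentrations spanned half-log steps from 100 uM in 0.5% DMSO vehicle. CYP2B6 mRNA induction or loss is scored by qRT-PCR against DMSO.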

Read-out in test [7]: Cytochrome P450 2C19 (Homo sapiens) (UniProt P33261)
Nature of the test: LTEA_HepaRG_CYP2C19: Life Technologies and Expression Analysis (LTEA) Assay for CYP2C19 using HepaRG (AID 2283482). Put shortly:
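Human HepaRG liver cells received test chemicals for 48 h (highest 100 uM, half-log dilutions in 0.5% DMSO). CYP2C19 mRNA induction or loss is read by multiplexed qRT-PCR and fitted in both directions versus vehicle.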

Read-out in test [8]: CYP2C8 (gene 1558)
Kind of test: LTEA_HepaRG_CYP2C8: Life Technologies and Expression Analysis (LTEA) Assay for CYP2C8 using HepaRG (AID 2283483). The essentials: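 Differentiated HepaRG cells in serum-free induction medium exposed 48 h in duplicate to 8 half-log concentrations from 100 uM in 0.5% DMSO. CYP2C8 mRNA by qRT-PCR normalized to ACTB, GAPDH, POLR2A; bidirectional fit versus DMSO.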

Read-out in test [9]: CYP2C9 (gene 1559)
Nature of the test: LTEA_HepaRG_CYP2C9: Life Technologies and Expression Analysis (LTEA) Assay for CYP2C9 using HepaRG (AID 2283484). Put shortly:
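Differentiated human HepaRG cells in serum-free induction medium were exposed 48 h to chemicals in 8-point half-log series from 100 uM (0.5% DMSO), in duplicate. CYP2C9 mRNA was measured by qRT-PCR, normalized to ACTB/GAPDH/POLR2A, with bidirectional fitting versus DMSO.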

Read-out in test [10]: CYP2E1 (gene 1571)
Kind of test: LTEA_HepaRG_CYP2E1: Life Technologies and Expression Analysis (LTEA) Assay for CYP2E1 using HepaRG (AID 2283485). The essentials:
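HepaRG cells, plated 48 h, then exposed 48 h in serum-free induction medium to eight half-log concentrations from 100 uM in 0.5% DMSO, duplicate. CYP2E1 mRNA by qRT-PCR, normalized to ACTB/GAPDH/POLR2A; bidirectional fit versus DMSO.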

Read-out in test [11]: CYP4A11 (gene 1579)
Kind of test: LTEA_HepaRG_CYP4A11: Life Technologies and Expression Analysis (LTEA) Assay for CYP4A11 using HepaRG (AID 2283486). Put shortly: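 Readout is CYP4A11 mRNA induction or suppression (qRT-PCR, ACTB/GAPDH/POLR2A normalization) in human HepaRG cells after 48 h chemical treatment, concentrations to 100 uM in 0.5% DMSO, fitted bidirectionally against vehicle.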

Read-out in test [12]: DNA damage-inducible transcript 3 (DDIT3), DDIT3 (gene 1649)
Nature of the test: LTEA_HepaRG_DDIT3: Life Technologies and Expression Analysis (LTEA) Assay for DNA damage-inducible transcript 3 (DDIT3) using HepaRG (AID 2283488). Put shortly: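 HepaRG cells, 48 h after plating, exposed 48 h in serum-free induction medium to 8 half-log concentrations up to 100 uM in 0.5% DMSO, in duplicate. DDIT3 mRNA measured by TaqMan qRT-PCR, normalized to ACTB, GAPDH and POLR2A. Fitted bidirectionally against DMSO.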

Read-out in test [13]: Pro-epidermal growth factor (Homo sapiens) (UniProt P01133)
Nature of the test: LTEA_HepaRG_EGF: Life Technologies and Expression Analysis (LTEA) Assay for Epidermal growth factor (EGF) using HepaRG (AID 2283489). The essentials: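 EGF expression changes in human HepaRG cells are scored by bidirectional fitting relative to 0.5% DMSO controls. Chemicals are tested at eight half-log concentrations up to 100 uM for 48 h in serum-free induction medium.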

Read-out in test [14]: Early growth response protein 1 (EGR1) transcription factor, EGR1 (gene 1958)
Kind of test: LTEA_HepaRG_EGR1: Life Technologies and Expression Analysis (LTEA) Assay for Early growth response protein 1 (EGR1) transcription factor using HepaRG (AID 2283490). The essentials: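 Differentiated HepaRG cells in serum-free induction medium exposed 48 hours, duplicate, to 8 half-log concentrations up to 100 uM in 0.5% DMSO. EGR1 mRNA measured by TaqMan qRT-PCR, normalized to ACTB, GAPDH, POLR2A; bidirectional fit versus DMSO.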

Read-out in test [15]: Ezrin (EZR), EZR (gene 7430)
Nature of the test: LTEA_HepaRG_EZR: Life Technologies and Expression Analysis (LTEA) Assay for Ezrin (EZR) using HepaRG (AID 2283491). The essentials:
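Gain or loss of EZR mRNA is scored relative to 0.5% DMSO in human HepaRG cultures treated 48 h with test chemicals in duplicate, eight half-log concentrations from 100 uM.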

Read-out in test [16]: Cytochrome P450 3A7 (Homo sapiens) (UniProt P24462)
Kind of test: LTEA_HepaRG_CYP3A7: Life Technologies and Expression Analysis (LTEA) Assay for CYP3A7 using HepaRG (AID 2283492). Put shortly: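 Cells were thawed, plated, cultured 48 h, then treated for a further 48 h with chemicals (eight-point half-log series from 100 uM, 0.5% DMSO). RNA was isolated and CYP3A7 expression quantified by qRT-PCR normalised to ACTB, GAPDH and POLR2A.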

Read-out in test [17]: CYP3A5 (gene 1577)
Nature of the test: LTEA_HepaRG_CYP3A5: Life Technologies and Expression Analysis (LTEA) Assay for CYP3A5 using HepaRG (AID 2283493). The essentials: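 HepaRG cells, plated 48 h then in serum-free induction medium, dosed in duplicate for 48 h with eight half-log concentrations up to 100 uM in 0.5% DMSO. Gene mRNA by Fluidigm TaqMan qRT-PCR, normalized to ACTB, GAPDH, POLR2A.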

Read-out in test [18]: Fatty Acid-Binding Protein 1 (FABP1), FABP1 (gene 2168)
Kind of test: LTEA_HepaRG_FABP1: Life Technologies and Expression Analysis (LTEA) Assay for Fatty Acid-Binding Protein 1 (FABP1) using HepaRG (AID 2283494). Put shortly: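 Differentiated human HepaRG cells exposed 48 h in serum-free induction medium to eight half-log concentrations up to 100 uM (0.5% DMSO), duplicate. FABP1 mRNA by qRT-PCR, normalised to ACTB, GAPDH, POLR2A; bidirectional fitting against DMSO.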

Read-out in test [19]: Cytochrome P450 4A22 (Homo sapiens) (UniProt Q5TCH4)
Kind of test: LTEA_HepaRG_CYP4A22: Life Technologies and Expression Analysis (LTEA) Assay for Cytochrome P450 4A22 (CYP4A22) using HepaRG (AID 2283495). The essentials:
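Cryopreserved HepaRG cells, plated and cultured 48 h, then switched to serum-free induction medium and treated 48 h (duplicates, up to 100 uM, half-log steps, 0.5% DMSO). Expression change of CYP4A22 was fitted bidirectionally against vehicle.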

Read-out in test [20]: Cytochrome P450 3A4 (Homo sapiens) (UniProt P08684)
Kind of test: LTEA_HepaRG_CYP3A4: Life Technologies and Expression Analysis (LTEA) Assay for CYP3A4 using HepaRG (AID 2283487). The essentials:
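In a human hepatic line (HepaRG), duplicate wells were treated 48 h with up to 100 uM chemical in half-log dilutions. Endpoint: CYP3A4 mRNA induction or loss relative to 0.5% DMSO vehicle, by qRT-PCR.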

Outcome and AC50 data for three molecules are collected here from PubChem BioAssay (EPA / NIEHS).

A word on the AC50: it is the midpoint of the concentration-response curve, whichever way the signal moves.

Active and inactive are the calls of the source. The calls were made as follows: active = hit-call score of the fitted dose curve at least 0.9, where 1 is the maximum; inactive = score below 0.9.

Cytochrome P450 2C19 (Homo sapiens), sequence (P33261 whole entry, looked up): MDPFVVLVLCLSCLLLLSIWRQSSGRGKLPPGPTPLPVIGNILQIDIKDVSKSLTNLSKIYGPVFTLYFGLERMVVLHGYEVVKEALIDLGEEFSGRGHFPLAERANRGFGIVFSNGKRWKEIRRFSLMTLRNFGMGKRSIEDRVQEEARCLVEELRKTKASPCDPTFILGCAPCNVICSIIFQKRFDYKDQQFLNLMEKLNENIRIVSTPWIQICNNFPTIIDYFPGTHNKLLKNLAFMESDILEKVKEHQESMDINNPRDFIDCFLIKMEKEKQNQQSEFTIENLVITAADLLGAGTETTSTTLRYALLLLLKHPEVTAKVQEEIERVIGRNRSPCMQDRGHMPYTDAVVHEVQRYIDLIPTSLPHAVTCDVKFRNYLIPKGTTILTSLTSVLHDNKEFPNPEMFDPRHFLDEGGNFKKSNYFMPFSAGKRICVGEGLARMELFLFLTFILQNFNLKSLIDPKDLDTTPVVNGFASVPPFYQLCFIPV
Caspase-3 (Homo sapiens), sequence (P42574 whole entry, looked up): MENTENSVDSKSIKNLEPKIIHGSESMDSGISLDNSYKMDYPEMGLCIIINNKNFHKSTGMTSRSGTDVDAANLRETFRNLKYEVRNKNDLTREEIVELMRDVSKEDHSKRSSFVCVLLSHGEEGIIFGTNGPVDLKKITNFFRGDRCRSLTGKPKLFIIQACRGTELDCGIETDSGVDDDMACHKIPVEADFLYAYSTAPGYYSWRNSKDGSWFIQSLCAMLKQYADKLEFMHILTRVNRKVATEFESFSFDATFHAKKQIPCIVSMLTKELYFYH
Cytochrome P450 3A4 (Homo sapiens), sequence (P08684 whole entry, looked up): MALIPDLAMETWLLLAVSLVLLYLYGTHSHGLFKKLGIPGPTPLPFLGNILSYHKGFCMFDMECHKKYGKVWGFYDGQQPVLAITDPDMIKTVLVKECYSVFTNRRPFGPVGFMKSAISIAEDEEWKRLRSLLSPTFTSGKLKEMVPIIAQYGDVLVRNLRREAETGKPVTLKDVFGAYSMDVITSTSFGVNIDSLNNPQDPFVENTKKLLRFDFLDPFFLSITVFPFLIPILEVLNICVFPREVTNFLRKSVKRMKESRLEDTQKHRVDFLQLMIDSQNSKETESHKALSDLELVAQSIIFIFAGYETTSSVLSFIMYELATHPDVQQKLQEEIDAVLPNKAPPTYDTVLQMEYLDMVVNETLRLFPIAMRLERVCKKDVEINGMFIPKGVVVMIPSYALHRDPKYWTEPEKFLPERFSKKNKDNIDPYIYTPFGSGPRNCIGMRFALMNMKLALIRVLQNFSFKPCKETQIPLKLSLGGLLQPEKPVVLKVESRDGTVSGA
Cytochrome P450 3A7 (Homo sapiens), sequence (P24462 whole entry, looked up): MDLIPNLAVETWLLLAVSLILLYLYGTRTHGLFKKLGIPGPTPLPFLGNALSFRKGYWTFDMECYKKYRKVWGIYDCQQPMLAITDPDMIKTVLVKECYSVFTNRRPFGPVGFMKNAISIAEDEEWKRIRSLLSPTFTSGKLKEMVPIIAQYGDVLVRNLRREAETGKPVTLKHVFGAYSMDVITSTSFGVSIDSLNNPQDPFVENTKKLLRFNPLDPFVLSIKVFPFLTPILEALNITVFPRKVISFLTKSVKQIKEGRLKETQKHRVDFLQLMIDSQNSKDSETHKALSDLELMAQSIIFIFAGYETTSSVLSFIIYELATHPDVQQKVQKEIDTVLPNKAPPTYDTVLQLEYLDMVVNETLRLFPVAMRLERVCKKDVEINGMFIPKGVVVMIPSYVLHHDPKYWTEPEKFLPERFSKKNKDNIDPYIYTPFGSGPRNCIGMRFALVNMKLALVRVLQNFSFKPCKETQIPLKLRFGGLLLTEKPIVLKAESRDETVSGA

On to `O=C(Nc1ccccc1-c1ccc(Cl)cc1)c1cccnc1Cl`, for which the molecule was classed as inactive in test [1], in [2], in [3], in test [4], in [5] and in [7]. The molecule was classed as inactive in [8], in test [9], in [11], in [12], in [13] and in test [14]. Besides, the outcome in test [15], in [16], in test [17] and in test [19] was inactive. Moreover, the figures for the AC50 in [6], in test [10] and in test [18] were 1.62 µM (active), 52.5 µM (active) and 33.9 µM (active), respectively.
For `CS(=O)(=O)c1ccc(C(=O)C2C(=O)CCCC2=O)c([N+](=O)[O-])c1`, the result in [1], in test [2], in test [3], in [5], in test [6] and in test [7] was inactive. For the same molecule, the call in test [8], in test [9], in test [10], in [11], in [20] and in [13] was inactive. Moreover, the molecule was called inactive in test [15], in [16], in test [17], in test [18] and in test [19]. Also, the concentration at half-maximal activity (AC50) in [4] is 18.4 µM (active).
For `CCOc1nc(F)cc2nc(S(=O)(=O)Nc3c(Cl)cccc3Cl)nn12`, the molecule was classed as inactive in [1], in test [2], in test [3], in test [4], in test [5] and in test [7]. Also, the call in test [8], in test [9], in test [11], in [13], in [14] and in test [15] was inactive. Besides, the molecule was called inactive in test [17], in test [18] and in [19]. For the same molecule, the half-maximal activity concentration (AC50) in test [6] was 13.2 µM (active); in test [10], 20.3 µM (active); in test [20] it was 1.85 µM (active).
